According to PubChem BioAssay AID1159580 (chemical genetic matrix, 2015):
The whole screen tested about 5,500 compounds, of which about 2,000 (36%) were called active. About 18% were inconclusive and are not listed. Rule as the data show it: active = normalized growth mostly below about 0.91 (no sharp cut-off); inconclusive = no clear call, values can overlap the other calls; inactive = mostly above about 0.92. The list shows a part of the results.

Assay: chemical genetic growth profiling, strain panel (AID 1159580);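 also: tested at 20 µM; growth read once vehicle control cultures reached saturation at 30 °C; 1 = growth at the plate median or of vehicle wells; lower values mean less growth of the strain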
Settings: growth OD

Measured: normalized growth

CC(=O)c1ccc(-c2ccc(C(C)=O)cc2)cc1
inactive: S. cerevisiae deletion strains, locus YAL013W, strain DEP1, stronger effect = lower value 1 | S. cerevisiae deletion strains, locus YBR229C, strain ROT2, stronger effect = lower value 0.999 | S. cerevisiae deletion strains, locus YDL101C, strain DUN1, stronger effect = lower value 1.03 | S. cerevisiae deletion strains, locus YDL134C, strain PPH21, stronger effect = lower value 1.01 | S. cerevisiae deletion strains, locus YDR150W, strain NUM1, stronger effect = lower value 1 | S. cerevisiae deletion strains, locus YEL061C, strain CIN8, stronger effect = lower value 1.01 | S. cerevisiae deletion strains, locus YGR078C, strain PAC10, stronger effect = lower value 1.02 | S. cerevisiae deletion strains, locus YGR229C, strain SMI1, stronger effect = lower value 1 | S. cerevisiae deletion strains, locus YHR030C, strain SLT2, stronger effect = lower value 0.999 | S. cerevisiae deletion strains, locus YHR087W, strain rtc3, stronger effect = lower value 0.987 | S. cerevisiae deletion strains, locus YJR043C, strain POL32, stronger effect = lower value 0.974 | S. cerevisiae deletion strains, locus YJR075W, strain HOC1, stronger effect = lower value 1.02 | S. cerevisiae deletion strains, locus YKL190W, strain CNB1, stronger effect = lower value 1 | S. cerevisiae deletion strains, locus YLR039C, strain RIC1, stronger effect = lower value 1.06 | S. cerevisiae deletion strains, locus YLR058C, strain SHM2 (second series), stronger effect = lower value 0.987 | S. cerevisiae deletion strains, locus YLR085C, strain ARP6, stronger effect = lower value 0.95 | S. cerevisiae deletion strains, locus YLR262C, strain YPT6, stronger effect = lower value 1.03 | S. cerevisiae deletion strains, locus YML094W, strain GIM5, stronger effect = lower value 0.955 | S. cerevisiae deletion strains, locus YMR219W, strain ESC1, stronger effect = lower value 1.02 | S. cerevisiae deletion strains, locus YMR263W, strain SAP30, stronger effect = lower value 1 | S. cerevisiae deletion strains, locus YMR307W, strain GAS1, stronger effect = lower value 0.977 | S. cerevisiae deletion strains, locus YNL153C, strain GIM3, stronger effect = lower value 1.01 | S. cerevisiae deletion strains, locus YNL298W, strain CLA4 (second series), stronger effect = lower value 1.01 | S. cerevisiae deletion strains, locus YNL322C, strain KRE1, stronger effect = lower value 1.01 | S. cerevisiae deletion strains, locus YNR030W, strain Alg12, stronger effect = lower value 1.01 | S. cerevisiae deletion strains, locus YOL006C, strain TOP1, stronger effect = lower value 0.956 | S. cerevisiae deletion strains, locus YPL055C, strain LGE1, stronger effect = lower value 0.941 | S. cerevisiae deletion strains, locus YPL241C, strain CIN2, stronger effect = lower value 0.991 | S. cerevisiae deletion strains, locus YPR135W, strain CTF4, stronger effect = lower value 1.01 | S. cerevisiae strains, strain wild type, stronger effect = lower value 1.03
